# Data reported in ChEMBL document CHEMBL5308504, “Tm Shift (DSF) assay results for EUbOPEN Chemogenomics Library” (2023).
# “And” between values parts separate entries of the source, which are not always exact repeats. Equal values may be shown once.
# What was measured:
# Conditions in all cases: Compound concentration 20.0 uM, Protein concentration 2.0 uM, Result type QC Liability
# [1] = biological target: Tyrosine-protein kinase ABL1 (Homo sapiens) (UniProt P00519)
# [2] = biological target: Cyclin-dependent kinase 2 (Homo sapiens) (UniProt P24941)
# [3] = biological target: Casein kinase I isoform delta (Homo sapiens) (UniProt P48730)
# Sequence of Casein kinase I isoform delta (Homo sapiens) (P48730 whole entry, looked up, canonical isoform): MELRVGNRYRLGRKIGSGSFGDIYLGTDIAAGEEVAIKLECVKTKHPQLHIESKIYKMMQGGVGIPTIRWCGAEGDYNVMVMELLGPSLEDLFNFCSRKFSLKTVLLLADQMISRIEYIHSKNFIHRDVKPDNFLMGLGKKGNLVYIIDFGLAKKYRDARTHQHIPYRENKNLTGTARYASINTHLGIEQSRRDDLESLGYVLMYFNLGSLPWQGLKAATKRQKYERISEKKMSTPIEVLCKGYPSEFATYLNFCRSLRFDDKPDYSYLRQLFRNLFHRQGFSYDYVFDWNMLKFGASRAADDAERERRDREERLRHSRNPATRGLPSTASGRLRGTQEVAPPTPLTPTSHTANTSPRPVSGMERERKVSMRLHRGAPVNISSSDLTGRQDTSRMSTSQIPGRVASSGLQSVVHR
# [4] = biological target: Glycogen synthase kinase-3 beta (Homo sapiens) (UniProt P49841)
# Sequence of Glycogen synthase kinase-3 beta (Homo sapiens) (P49841 whole entry, looked up): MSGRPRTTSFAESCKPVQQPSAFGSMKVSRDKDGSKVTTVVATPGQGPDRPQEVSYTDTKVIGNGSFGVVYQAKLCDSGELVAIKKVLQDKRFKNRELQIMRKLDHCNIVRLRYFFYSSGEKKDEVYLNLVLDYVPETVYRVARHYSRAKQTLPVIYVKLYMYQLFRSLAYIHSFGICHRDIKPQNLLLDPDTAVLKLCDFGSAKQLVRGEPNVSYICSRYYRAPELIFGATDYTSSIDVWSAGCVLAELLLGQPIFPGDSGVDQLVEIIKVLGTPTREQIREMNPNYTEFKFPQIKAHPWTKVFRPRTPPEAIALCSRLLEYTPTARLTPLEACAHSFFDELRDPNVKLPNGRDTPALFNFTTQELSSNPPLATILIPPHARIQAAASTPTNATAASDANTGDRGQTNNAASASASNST
# [5] = biological target: Mitogen-activated protein kinase 1 (Homo sapiens) (UniProt P28482)
# Sequence of Mitogen-activated protein kinase 1 (Homo sapiens) (P28482 whole entry): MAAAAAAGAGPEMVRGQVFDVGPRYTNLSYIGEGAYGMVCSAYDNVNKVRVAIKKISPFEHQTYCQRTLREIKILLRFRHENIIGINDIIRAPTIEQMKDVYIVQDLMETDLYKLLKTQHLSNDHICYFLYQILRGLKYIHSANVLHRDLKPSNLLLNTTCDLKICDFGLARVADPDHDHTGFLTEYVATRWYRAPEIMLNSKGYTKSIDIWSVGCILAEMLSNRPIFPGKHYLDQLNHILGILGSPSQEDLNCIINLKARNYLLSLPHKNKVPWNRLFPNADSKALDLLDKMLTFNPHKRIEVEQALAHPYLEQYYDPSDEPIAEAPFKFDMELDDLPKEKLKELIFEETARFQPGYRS
# [6] = biological target: T1, Aurora kinase A (Homo sapiens) (UniProt O14965)
# T1 sequence (whole entry): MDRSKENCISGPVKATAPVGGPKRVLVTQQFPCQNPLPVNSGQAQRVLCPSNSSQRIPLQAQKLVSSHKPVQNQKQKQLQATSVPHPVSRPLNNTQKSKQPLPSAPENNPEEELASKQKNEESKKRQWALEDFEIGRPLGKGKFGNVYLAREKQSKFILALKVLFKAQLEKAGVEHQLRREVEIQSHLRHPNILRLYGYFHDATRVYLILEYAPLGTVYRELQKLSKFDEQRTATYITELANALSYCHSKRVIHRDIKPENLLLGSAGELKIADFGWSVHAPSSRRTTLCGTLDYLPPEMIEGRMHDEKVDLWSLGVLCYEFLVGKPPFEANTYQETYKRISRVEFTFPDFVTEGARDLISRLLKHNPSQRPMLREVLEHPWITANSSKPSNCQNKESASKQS
# Sequence of Tyrosine-protein kinase ABL1 (Homo sapiens) (P00519 whole entry): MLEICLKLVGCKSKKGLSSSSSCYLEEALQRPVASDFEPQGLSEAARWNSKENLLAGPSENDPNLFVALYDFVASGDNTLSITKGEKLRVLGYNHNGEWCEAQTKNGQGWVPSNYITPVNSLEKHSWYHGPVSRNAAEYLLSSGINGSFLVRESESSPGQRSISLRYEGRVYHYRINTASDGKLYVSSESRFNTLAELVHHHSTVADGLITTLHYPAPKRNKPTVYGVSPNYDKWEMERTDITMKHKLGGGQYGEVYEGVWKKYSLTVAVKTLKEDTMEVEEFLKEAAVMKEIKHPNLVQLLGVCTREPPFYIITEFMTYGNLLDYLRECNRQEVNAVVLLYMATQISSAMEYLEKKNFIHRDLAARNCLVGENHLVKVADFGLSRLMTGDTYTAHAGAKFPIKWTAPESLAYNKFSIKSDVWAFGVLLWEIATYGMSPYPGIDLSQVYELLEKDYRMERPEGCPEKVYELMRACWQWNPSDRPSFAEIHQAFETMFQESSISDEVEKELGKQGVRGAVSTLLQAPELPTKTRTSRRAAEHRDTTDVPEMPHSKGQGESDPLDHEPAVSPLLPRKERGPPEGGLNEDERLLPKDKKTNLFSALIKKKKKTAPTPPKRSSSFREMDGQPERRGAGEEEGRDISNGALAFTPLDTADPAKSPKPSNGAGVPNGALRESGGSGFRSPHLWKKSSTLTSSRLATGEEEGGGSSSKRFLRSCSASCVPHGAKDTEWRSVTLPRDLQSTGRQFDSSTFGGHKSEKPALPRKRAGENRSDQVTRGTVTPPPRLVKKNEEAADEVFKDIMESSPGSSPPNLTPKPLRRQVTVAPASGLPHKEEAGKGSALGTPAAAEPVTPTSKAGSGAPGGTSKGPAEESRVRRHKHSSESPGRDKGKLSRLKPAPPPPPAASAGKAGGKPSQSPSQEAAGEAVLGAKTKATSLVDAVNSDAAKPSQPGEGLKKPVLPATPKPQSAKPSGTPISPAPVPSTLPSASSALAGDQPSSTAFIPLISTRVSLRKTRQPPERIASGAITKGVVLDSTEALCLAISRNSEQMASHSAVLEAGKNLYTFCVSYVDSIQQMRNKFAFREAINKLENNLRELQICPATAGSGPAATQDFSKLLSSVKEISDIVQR
SMILES,ΔTm [1],ΔTm [2] [°C],ΔTm [3],ΔTm [4],ΔTm [5],ΔTm [6]
Cc1cccc(-c2nn3c(c2-c2ccnc4ccc(C(N)=O)cc24)CCC3)n1,1.72 °C,0.75,3.53 °C,3.04 °C,0.51 °C,-0.95 °C
NC(=O)OC[C@H](NC(=O)Cn1nc(-c2ccc(Cl)cc2)n(C[C@H](O)C(F)(F)F)c1=O)c1cccc(C(F)(F)F)c1,1.4 °C,1.62,0.82 °C,2.1 °C,1.35 °C,0.82 °C
N=C(N)NCCC[C@H](NC(=O)CC1(CC(=O)N2CCN(C3c4ccccc4NC(=O)c4ccccc43)CC2)CCCC1)C(=O)NCCn1c(=O)n(-c2ccccc2)n(-c2ccccc2)c1=O (stereo partly specified),-2.29 °C,-1.3,-0.34 °C,-1.99 °C,-0.45 °C,-0.47 °C
CC(C)[C@H](CO)Nc1nc(Nc2ccc(C(=O)O)c(Cl)c2)c2ncn(C(C)C)c2n1,6.07 °C,9.51,2.59 °C,2.37 °C,4.14 °C,7.69 °C
CN1C(=O)[C@@H](NC(=O)c2cc(Cc3ccccc3)on2)COc2ccccc21,-2.16 °C,-0.24,-4.18 °C,-4.43 °C,-1.79 °C,-1.24 °C
O=C(CCCN1CCC(O)(c2ccc(Cl)cc2)CC1)c1ccc(F)cc1,0.25 °C,0.82,0.25 °C,-0.66 °C,0.38 °C,-0.3 °C
Cc1ncc(C(=O)Nc2cc(C(C)(C)C)on2)cc1-n1cc(-c2cnn(C)c2C)nn1,9.67 °C,0.45,2.28 °C,-0.79 °C,0.26 °C,-0.09 °C
COc1nc2ccc([C@@](O)(c3ccccc3)C3CCN(C(C)=O)CC3)cc2c(Cl)c1Cc1ccc(-n2cccn2)cc1,-0.06 °C,-0.4,-0.56 °C,-3.26 °C,0.14 °C,-0.6 °C
CC(=O)Nc1cccc(-n2c(=O)n(C3CC3)c(=O)c3c(Nc4ccc(I)cc4F)n(C)c(=O)c(C)c32)c1,-0.1 °C,0.48,0.23 °C,-0.51 °C,0.29 °C,-0.21 °C
N#Cc1ccc(COc2ccc(Br)cc2CNCCO)cn1,0.3 °C,0.22,0.13 °C,-0.56 °C,0.45 °C,-1 °C
CN(C)CCCNc1ccnc(Nc2cccc(Cl)c2)n1,2.74 °C,2.3,0.78 °C,6.75 °C,0.51 °C,2.26 °C
CCCS(=O)(=O)Nc1ccc(F)c(Nc2ncnc3cnc(-n4cnc(C)c4)nc23)c1F,1.19 °C,1.1,0.17 °C,0.89 °C,0.39 °C,-0.24 °C
COCCOCn1c(S(C)(=O)=O)nc2c1c(=O)n(C)c(=O)n2C,0.21 °C,0.39,-0.13 °C,-0.24 °C,-0.83 °C,0.11 °C
NC(=O)C1CCCc2c1[nH]c1ccc(Cl)cc21 (stereo unspecified),0.05 °C,0.79,0.23 °C,-0.8 °C,0.44 °C,0.7 °C
COCc1c(-c2cc3cc(C)cc(OC)c3s2)c2c(N)ncnn2c1CN[C@@H]1CCNC1=O,2.45 °C,0.59,0.29 °C,-0.7 °C,0.28 °C,3.49 °C
CC(C)(O)CNC(=O)N1C(=O)N(c2cccc(C(F)(F)F)c2)C2=C(C(=O)CC2)[C@@H]1c1ccc(C#N)cc1,0.02 °C,0.61,0.18 °C,-0.62 °C,0.17 °C,-0.16 °C
FC(F)(F)c1ccc(CNc2ccc(Cc3c[nH]c4ncc(Cl)cc34)cn2)cn1,-2.59 °C,1.62,1.05 °C,-0.38 °C,0.93 °C,10.6 °C
CC(C)N(CCCCOCC(=O)O)c1cnc(-c2ccccc2)c(-c2ccccc2)n1,0.75 °C,-0.83,0.48 °C,0.74 °C,-0.32 °C,-1.44 °C
COc1cc2ncnc(Nc3ccc4c(cnn4Cc4ccccc4)c3)c2cc1OC,-2.25 °C,-2.73,0.02 °C,-2.74 °C,-0.38 °C,0.63 °C
C[C@@H]1OCC2(CCN(c3cnc(Sc4ccnc(N)c4Cl)c(N)n3)CC2)[C@@H]1N,0.58 °C,0.91,-0.25 °C,0.28 °C,0.06 °C,-0.32 °C
CC(C)C(=O)N[C@@H]1CCN(C(=O)Nc2nc3c(s2)-c2nc(-c4ccccc4Cl)ncc2CC3)C1,2.72 °C,0.75,2.85 °C,0.38 °C,0.99 °C,2.98 °C
CC(F)(F)CN1C(=O)c2[nH]nc(-c3cccc4[nH]c(=O)oc34)c2C1c1ccc(Oc2cc(C(F)(F)F)cc(C(F)(F)F)c2)cc1 (stereo unspecified),0.76 °C,0.46,4.37 °C,-4.17 °C,1.19 °C,0 °C
COc1cc(-c2cncc(-c3cnn(C4CCNCC4)c3)c2)cc(OC)c1OC,4.87 °C,0.28,0.76 °C,-0.71 °C,0.5 °C,-0.25 °C
CC[C@H](CO)Nc1nc(Nc2cccc(-c3ccccn3)c2)c2ncn(C(C)C)c2n1,7.62 °C,4.37,4.48 °C,1.93 °C,2.21 °C,4.01 °C
CCOC(=O)Nc1ccc2c(c1)N(C(=O)CN(CC)CC)c1ccccc1CC2,0.17 °C,0.57,0.58 °C,-0.12 °C,0.19 °C,-1.06 °C
COc1ccc(CC[C@@H](OC(=O)[C@H]2CCCCN2C(=O)[C@@H](c2cc(OC)c(OC)c(OC)c2)C2CCCCC2)c2cccc(OCCN3CCOCC3)c2)cc1OC,-1.34 °C,-4.12,-1.85 °C,-1.12 °C,-0.42 °C,-1.27 °C

SMILES,ΔTm [1],ΔTm [2] [°C],ΔTm [3],ΔTm [4],ΔTm [5],ΔTm [6]
CC(=O)O[C@H]1C(=O)[C@@]2(C)[C@H]([C@H](OC(=O)c3ccccc3)[C@]3(O)C[C@H](OC(=O)[C@H](O)[C@@H](NC(=O)c4ccccc4)c4ccccc4)C(C)=C1C3(C)C)[C@]1(OC(C)=O)CO[C@@H]1C[C@@H]2O,0.38 °C,0.99,-0.22 °C,-0.02 °C,0.57 °C,-0.14 °C
CCc1nc(-c2cccc(C)c2)c(-c2ccnc(NC(=O)c3ccccc3)c2)s1,1.26 °C,-1.36,4.93 °C,-1.07 °C,-0.25 °C,-1.25 °C
COCCN1CCN(CCn2ccc(Nc3ncc4c(n3)-c3c(nn(C)c3-c3ccccc3)C[C@H]4C)n2)CC1,2.08 °C,3.1,5.97 °C,0.86 °C,1.18 °C,2.79 °C
CN(C)[C@H]1CCN(c2cc(C(F)(F)F)c(C#N)c(Nc3cccc(CCC(=O)O)c3)n2)C1,-0.06 °C,0.28,0.14 °C,0.08 °C,0.58 °C,0.51 °C
O=C(O)CCCCCC[C@@H]1C(=O)NC(=O)N1CCC(O)C1CCCCC1 (stereo partly specified),0.19 °C,0.46,-0.02 °C,0.34 °C,-0.39 °C,-0.24 °C
CC(=O)Nc1nc(CN2CCC[C@H](Cc3cc(C)nc(C)c3)C2)cs1,0.19 °C,0,0.1 °C,-0.34 °C,0.5 °C,0.28 °C
Cc1cc2ncnn2cc1Nc1ncc2c(n1)n(C1CCOCC1)c(=O)n2C,-0.11 °C,0.84,0.63 °C,1.17 °C,1.17 °C,0.06 °C
Cc1cc(OCc2nc3ccccc3s2)ccc1NC(=O)Nc1ccc(Cl)c(Cl)c1,0.33 °C,1.38,-0.26 °C,-1.81 °C,-0.19 °C,0.13 °C
CCC(=O)N[C@H]1CC[C@@H](C(=O)N(C)c2ccc(-c3nc4ccccc4o3)cc2)C1,0.73 °C,0.83,0.61 °C,-0.48 °C,0.13 °C,0.03 °C
Cc1ccc(C(=O)Nc2cc(N3CCN(C)CC3)cc(C(F)(F)F)c2)cc1-n1cc(-c2cnn(C)c2C)nn1,12.9 °C,0.76,1.19 °C,-0.67 °C,0.45 °C,0.76 °C
O=C(O)C[C@H]1CCn2c1c(Sc1ccc(Cl)cc1)c1ccc(F)cc12,-1 °C,-1.1,-0.47 °C,0 °C,-0.38 °C,-0.18 °C
CC1CN(CC(=O)N2CC(C)(C)c3nc(CO)c(Cc4ccc(F)cc4)cc32)C(CN2CCOCC2C)CN1 (stereo unspecified),0.01 °C,0.68,0.32 °C,-1.07 °C,0.17 °C,-1.32 °C
O=C(NCCN1CCOCC1)c1ccc2nn(CCOc3ccc(Cl)cc3)cc2c1,0.88 °C,0.59,0.35 °C,-0.24 °C,0.56 °C,0.05 °C
COc1c(OCCCN2CCOCC2)ccc2c1N=C(NC(=O)c1cnc(N)nc1)N1CCN=C21,0.09 °C,0.39,0.2 °C,-1.01 °C,0.14 °C,-0.67 °C
COc1cc(-c2cc3ncccc3c(O[C@H](C)[C@H]3CNC(=O)C3)n2)cc(OC)c1OC,3.69 °C and 3.1 °C,0.94,3.55 °C and 2.97 °C,-0.33 °C and -0.99 °C,1.84 °C and 1.51 °C,9.58 °C and 8.08 °C
O=C1CCCN1CCNc1nc(Nc2ccc(Cl)c(Cl)c2)ncc1C(F)(F)F,4.3 °C,5.26,0.96 °C,3.17 °C,4.18 °C,11.2 °C
CC(=O)c1ccc2c(c1)/C(=C(/NC1CCN(C)CC1)c1ccc3c(c1)OCO3)C(=O)N2,0.16 °C,4.87,2.46 °C,15.5 °C,0.57 °C,0.78 °C
COc1cc(Cl)c(C(=O)N[C@@H](CN[C@H]2CC[C@@H](N)CC2)Cc2ccc(C#N)cc2)cc1-c1ccc(CN[C@H](C)c2ccc(C)cc2)o1,0.33 °C,0.42,-0.07 °C,-0.81 °C,0.33 °C,0.07 °C
O=C1Nc2ccc(C(=O)c3ccco3)cc2C1=Cc1cc(Cl)c(O)c(Cl)c1,4.46 °C,0.67,3.71 °C,5.93 °C,0.54 °C,5.03 °C
O=C(O)[C@]1(Cc2cccc(Nc3nccs3)n2)CC[C@@H](Oc2cccc(Cl)c2F)CC1,17.2 °C,5.36,1.53 °C,8.49 °C,1.32 °C,25.4 °C
CCN(C)S(=O)(=O)Nc1cccc(-c2ccc3c(NC(=O)C4CC4)n[nH]c3c2)c1,4.16 °C,3.52,0.06 °C,3.82 °C,0.42 °C,4.06 °C
COc1c(NC(=O)c2cc3cccc(Oc4ccnc(C(=O)N5CCN(C)CC5)c4)c3n2C)cc(C(C)(C)C)cc1NS(C)(=O)=O,0.38 °C,-0.2,0.73 °C,-0.6 °C,0.86 °C,-1.1 °C
COc1cc(-c2cn(C)c(=O)c3cnccc23)c(OC)cc1CN(C)C,0.49 °C,0.53,0.06 °C,0.1 °C,-0.12 °C,-0.18 °C
O=C(O)c1ccc(OCCCc2ccc(OCCCCOC3CCCCC3)cc2)c(C(=O)NC2CCCC(C(=O)O)C2)c1 (stereo unspecified),-0.97 °C,-0.34,0.18 °C,-0.84 °C,-0.39 °C,-1.1 °C
CC[C@@H](Nc1c(C#N)c(-c2ccc(-c3cccc(C)c3F)cc2)nc2cnccc12)C(=O)O,1.07 °C,-0.82,-0.63 °C,0.06 °C,-0.07 °C,5.1 °C
